Reference: PubChem BioAssay (NCATS)
Records with an inconclusive call do not appear. Entries that show only a call come without a potency. Active and inactive are the calls of the source. Unless noted, calls come from the whole dose curve; as a rule, active = well fitted activation curve with a large enough effect in the main read-out, with a control signal flat (not every such curve was filed as active); inconclusive = small, poorly fitted or top-dose-only effect, or effect the other way, or a change in a side signal; inactive = flat fitted curve, though single readings scatter.

Legend:
[1] = biological target: 3',5'-cyclic-AMP phosphodiesterase 4B (Homo sapiens) (UniProt Q07343); assay: qHTS Assay for Inhibitors of PDE-IV (AID 607)
Summary of the method: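 ACTOne HEK293 cells carry a modified cAMP-gated CNG channel and express endogenous PDE4; plated 1000 cells/well, compounds up to 22.9 uM final. Membrane-potential dye fluorescence (ex 535/em 590) was read; parental cells received 10 uM forskolin + 100 uM RO 20-1724.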

[2] = Cellular Toxicity (caspase-3) HepG2 (AID 654; active = well fitted curve in the direction sought with a large enough effect; an effect the other way counts as inactive or inconclusive;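 note: cells exposed to compound for 16 hours before reading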)
Summary of the method: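 Concentration-response AC50 values reflect caspase-3/7 induction in HepG2 cells after 16 hours of compound exposure, quantified by luminescence from liberated aminoluciferin and referenced to 100 uM tamoxifen as full stimulation.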

[3] = Cellular Toxicity (caspase-3) HUV-EC-C (AID 656; active = well fitted curve in the direction sought with a large enough effect; an effect the other way counts as inactive or inconclusive)
Summary of the method: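 Luminescent Caspase-Glo 3/7 readout after 16 h, 37 °C compound exposure of HUV-EC-C endothelial cells, 1000 per well, complete medium. AC50 derived by Hill fitting, with DMSO as baseline and 100 uM tamoxifen as full activation.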

[4] = Cellular Toxicity (caspase-3) SHSY5Y (AID 657; active = well fitted curve in the direction sought with a large enough effect; an effect the other way counts as inactive or inconclusive)
Summary of the method: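 Luminescent Caspase-Glo 3/7 read-out, 1 hr room temperature, follows 16 hours of compound treatment of SH-SY5Y cells at 37 °C. Normalization: DMSO basal, 10 uM staurosporine as 100%; AC50 values from Hill-equation concentration-response fits.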

[5] = Cellular Toxicity (caspase-3) BJ (AID 658; active = well fitted curve in the direction sought with a large enough effect; an effect the other way counts as inactive or inconclusive)
Summary of the method: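 Plated BJ cells (1000/well) rested 5 hr, received compound for 16 hr at 37 °C, then Caspase-Glo 3/7 reagent for 1 hr at room temperature before luminescence reading.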

[6] = Cellular Toxicity (caspase-3) MRC-5 (AID 659; active = well fitted curve in the direction sought with a large enough effect; an effect the other way counts as inactive or inconclusive); conditions: Potency: caspase-3 activation
Summary of the method: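 Apoptosis readout in MRC-5 cells: luciferase light generated after caspase 3/7 cleaves a peptide-aminoluciferin substrate, measured post 16 hr compound incubation at 37 °C.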

[7] = Cellular Toxicity (caspase-3) Mesangial (AID 660; active = well fitted curve in the direction sought with a large enough effect; an effect the other way counts as inactive or inconclusive;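 note: combined caspase 3 and 7 activity read by Caspase-Glo luminescence; cells exposed to compound for 16 h before the caspase read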)
Summary of the method: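 AC50 values come from Hill-equation fits of caspase 3/7 activation, measured as Caspase-Glo luminescence in human glomerular mesangial cells exposed to compound for 16 h at 37 °C; 100% set by 100 uM tamoxifen.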

[8] = Cellular Toxicity (caspase-3) SK-N-SH (AID 661; active = well fitted curve in the direction sought with a large enough effect; an effect the other way counts as inactive or inconclusive)
Summary of the method: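 Apoptosis readout in SK-N-SH neuroblastoma: Caspase-Glo 3/7 luminescence following 16 hr treatment in complete culture medium. Normalization used DMSO and 10 uM staurosporine controls.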

Chain of 3',5'-cyclic-AMP phosphodiesterase 4B (Homo sapiens) (Q07343 whole entry, looked up): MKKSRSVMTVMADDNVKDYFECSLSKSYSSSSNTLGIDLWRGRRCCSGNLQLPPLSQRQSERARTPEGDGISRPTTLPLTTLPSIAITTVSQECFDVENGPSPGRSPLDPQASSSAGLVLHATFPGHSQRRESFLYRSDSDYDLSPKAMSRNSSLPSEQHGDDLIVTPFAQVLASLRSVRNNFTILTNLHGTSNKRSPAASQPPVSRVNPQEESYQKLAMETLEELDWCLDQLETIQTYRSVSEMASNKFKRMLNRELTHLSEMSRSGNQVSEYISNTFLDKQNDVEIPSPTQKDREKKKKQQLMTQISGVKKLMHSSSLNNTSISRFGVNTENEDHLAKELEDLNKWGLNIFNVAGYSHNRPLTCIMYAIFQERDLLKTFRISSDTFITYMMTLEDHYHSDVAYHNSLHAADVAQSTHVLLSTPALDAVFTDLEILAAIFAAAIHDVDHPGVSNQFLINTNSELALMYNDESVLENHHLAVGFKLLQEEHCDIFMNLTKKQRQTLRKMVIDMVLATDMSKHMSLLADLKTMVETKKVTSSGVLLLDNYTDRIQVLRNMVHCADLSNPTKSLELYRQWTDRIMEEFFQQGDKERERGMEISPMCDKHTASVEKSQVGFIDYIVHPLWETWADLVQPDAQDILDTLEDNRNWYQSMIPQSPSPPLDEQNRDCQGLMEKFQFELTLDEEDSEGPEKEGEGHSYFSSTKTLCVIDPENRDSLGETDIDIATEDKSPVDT

CN(C)CCC=C1c2ccccc2CCc2ccccc21
outcome [1]: inactive | Potency [2]: inactive | outcome [3]: inactive | outcome [4]: inactive | outcome [5]: inactive | Potency [6]: inactive | outcome [7]: inactive | outcome [8]: inactive

CCCCN1CCCC[C@H]1C(=O)Nc1c(C)cccc1C
outcome [1]: inactive

CCOc1ccc2ccccc2c1C(=O)N[C@@H]1C(=O)N2[C@@H]1SC(C)(C)[C@@H]2C(=O)O
outcome [1]: inactive

C=Cc1c(C)c2cc3[nH]c(cc4nc(cc5nc(cc1[nH]2)C(C)=C5CCC(=O)O)C(CCC(=O)O)=C4C)c(C)c3C=C
outcome [1]: inactive

O=C(CCCN1CCN(c2ccccn2)CC1)c1ccc(F)cc1
outcome [1]: inactive

c1ccc2c(CC3=NCCN3)cccc2c1
outcome [1]: inactive

CCN(CC)CCOC(=O)C1(C2CCCCC2)CCCCC1
outcome [1]: inactive

COc1ccc2c(c1)C(=O)N(CCc1ccc(S(=O)(=O)NC(=O)NC3CCCCC3)cc1)C(=O)C2(C)C
outcome [1]: inactive

Cn1cc[nH]c1=S
outcome [1]: inactive
